Results filed as inconclusive are left out. Calls of active or inactive are those of the source. How the source made its calls: active means hit-call score of the fitted dose curve at least 0.9, where 1 is the maximum; inconclusive means response in the unintended direction; inactive means score below 0.9.
experiment: ATG_GAL4_TRANS: Attagene TRANS-FACTORIAL HepG2 Assay for GAL4 (Internal Marker) (AID 2282976); conditions: HepG2 Attagene TRANS GAL4 internal marker reporter
Protocol: ATG_TRANS is a cell-based, multiplexed-readout assay that uses HepG2, a human liver cell line, with measurements taken at 24 hours after chemical dosing in a 24-well plate.ATG_GAL4_TRANS is one of 30 assay component(s) measured or calculated from the ATG_TRANS assay. It is designed to make measurements of mRNA induction, a form of inducible reporter, as detected with fluorescence intensity signals by Reverse transcription polymerase chain reaction (RT-PCR) and Capillary electrophoresis technology.Data from the assay component ATG_GAL4_TRANS was analyzed into 1 assay endpoint. This assay endpoint, ATG_GAL4_TRANS, was analyzed in the positive analysis fitting direction relative to DMSO as the negative control and baseline of activity. Using a type of inducible reporter, measures of mRNA for gain-of-signal activity can be used to understand the background control at the transcription factor-level as they relate to the gene . Furthermore, this assay endpoint can be referred to as a secondary readout, because this assay has produced multiple assay endpoints where this one serves a background control function. To generalize the intended target to other relatable targets, this assay endpoint is annotated to the background measurement intended target family, where the subfamily is baseline control.
Human liver HepG2 cells are transiently transfected with multiple reporter transcription units (MRTUs) in 6-well plates using FuGene 6 reagent (Roche; 3 ml FuGene/1 mg DNA). The MRTU constructs are regulated by a cis-regulating element (promoter). […] A major difference between the CIS and TRANS system is that in CIS activities of endogenous TFs are measured, whereas the TRANS assay evaluates changes in activities of exogenous, chimeric NR-Gal4 proteins. […] At the end of 24 hour incubation, total RNA was isolated using TriZol reagent (Invitrogen). The isolated RNA is then reverse-transcribed using oligo(dT) primer and Mo-MLV reverse transcriptase (Invitrogen) with DNAse I (Ambion) treatment for 30 min. The one-tenth of the produced cDNA was amplified by PCR using Taq DNA polymerase (Invitrogen) and two reporter sequence-specific primers. The PCR products were fluorescently labeled by primer extension with 6-arboxyfluorescein (6-FAM) 5'-labeled reporter sequence-specific primer (2 min at 95 C, 20 s at 68 C and 10 min at 72 C) and these products were digested with 5U of HpaI (New England Biolabs) for 2h at 37 C. The fragments were purified using Qiaquick PCR columns (Qiagen), analyzed on an ABI 3130xL genetic analyzer (Applied Biosystems) with peak positions identified by using a set of X-rhodamine (ROX)-labeled MapMarker1000 molecular weight standards (BioVentures). The raw capillary electrophoresis data was processed using Attagraph software (Attagene).

SMILES	outcome
C[C@]12CC[C@H](O)CC1=CC[C@@H]1[C@@H]2CC[C@]2(C)C(=O)CC[C@@H]12	inactive
CC1(C)Cc2cccc(O)c2O1	inactive
Nc1ccc(Cl)cc1C(=O)c1ccccc1	inactive
N#CCc1ccc(Cl)cc1	inactive
Nc1ncc([N+](=O)[O-])s1	inactive
CCOC(=O)/C=C(C)/C=C/C[C@@H](C)CCCC(C)C	inactive
C=CC#N	inactive
CC(C)(OO)c1ccccc1	inactive
C=CCc1ccc(OC)cc1	inactive
COP(=S)(OC)Oc1c(Cl)cc(C)cc1Cl	inactive
CCCCCCCCc1ccc(O)cc1	inactive
CC12CC1(C)C(=O)N(c1cc(Cl)cc(Cl)c1)C2=O (stereo not given)	inactive
O=C1C2(Cl)C3(Cl)C4(Cl)C(Cl)(Cl)C5(Cl)C3(Cl)C1(Cl)C5(Cl)C24Cl (stereo not given)	inactive
NNC(=S)NN	inactive
O=S(=O)(c1ccc(Cl)cc1)c1ccc(Cl)cc1	inactive
O=C(O)C(F)(F)C(F)(F)C(F)(F)C(F)(F)C(F)(F)C(F)(F)F	inactive
BrCCBr	inactive
CCc1ccccc1N	inactive
Cc1ccccc1N	inactive
CCOC(=O)Nc1cccc(OC(=O)Nc2ccccc2)c1	inactive

SMILES	outcome
CCC[CH2][Sn]([CH2]CCC)([CH2]CCC)[O]C(=O)c1ccccc1	inactive
CCc1ccccc1C	inactive
CN(C)P(=O)(N(C)C)N(C)C	inactive
C=CC(=O)N(C)C	inactive
CC(C)(c1ccc(OCC2CO2)cc1)c1ccc(OCC2CO2)cc1 (stereo not given)	inactive
CCC(=O)c1ccccc1	inactive
Cc1cc(=O)[nH]o1	inactive
CC(C)C1CCC(Cc2ccc(Cl)cc2)C1(O)Cn1cncn1 (stereo not given)	inactive
CCOP(OCC)OCC	inactive
CCC1(c2ccc(N)cc2)CCC(=O)NC1=O (stereo not given)	inactive
ClC1(Cl)C2(Cl)C3(Cl)C4(Cl)C(Cl)(Cl)C5(Cl)C3(Cl)C1(Cl)C5(Cl)C24Cl (stereo not given)	inactive
N#CCCO	inactive
COc1cccc(C=O)c1	inactive
CC1(C)CCC(Cc2ccc(Cl)cc2)C1(O)Cn1cncn1 (stereo not given)	inactive
O=[N+]([O-])c1ccc2c3c(cccc13)CC2	inactive
Clc1nc(Cl)nc(Cl)n1	inactive
O=C1CCCN1	inactive
C[C@@H](Oc1ccc(Cl)cc1Cl)C(=O)O	inactive
O=C1C(Cl)=C(Cl)C(=O)c2ccccc21	inactive
C=CC(=O)OCCCCCC(C)C	inactive
